25 molecules from PubChem BioAssay (NCATS) can be followed below.

Inconclusive results are not listed. A number with no mark means an inactive call. Activity calls are given as the source filed them. Calls come from the whole dose curve.

Chain of Thyroid hormone receptor beta (Homo sapiens) (P10828 whole entry, looked up): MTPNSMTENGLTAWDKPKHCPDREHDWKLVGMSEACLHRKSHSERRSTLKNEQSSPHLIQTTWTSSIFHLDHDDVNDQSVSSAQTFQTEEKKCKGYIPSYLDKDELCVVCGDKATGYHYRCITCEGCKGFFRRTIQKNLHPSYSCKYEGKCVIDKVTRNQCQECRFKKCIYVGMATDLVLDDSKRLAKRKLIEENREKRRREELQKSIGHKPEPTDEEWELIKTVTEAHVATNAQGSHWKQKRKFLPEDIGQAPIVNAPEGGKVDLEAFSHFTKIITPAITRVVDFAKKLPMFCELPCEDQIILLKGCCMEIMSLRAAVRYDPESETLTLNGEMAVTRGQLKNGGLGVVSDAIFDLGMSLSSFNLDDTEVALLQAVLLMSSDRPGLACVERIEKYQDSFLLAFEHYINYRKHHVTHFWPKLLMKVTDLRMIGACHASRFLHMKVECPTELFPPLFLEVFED

For this test, the target named is Thyroid hormone receptor beta (Homo sapiens) (UniProt P10828). Kind of test: qHTS assay for small molecule agonists of thyroid hormone receptor beta signaling (AID 588545). The conditions noted are these: TR-UAS-bla GripTite HEK 293, beta-lactamase ratio, agonist mode, 18 h, percent of T3 response, DMSO as zero; series mostly up to 76.7 µM; activation: at the top concentration. The source says:
NIH Chemical Genomics Center [NCGC]
U.S. Environmental Protection Agency [EPA]
National Institutes of Environmental Health Sciences [NIEHS]
National Toxicology Program [NTP]
Thyroid hormone receptor (TR) belongs to nuclear hormone receptor superfamily. There are two subtypes for TR: TR-alpha and TR-beta. TR-beta plays a major role in regulating plasma cholesterol levels and it mediates the biological activities of thyroid hormone. Screening environmental chemicals on TR-beta signaling will provide important information for the mechanism of compound action.
NCGC Assay Protocol Summary
Using a beta-lactamase reporter-gene under control of the TR response element, a cell-based assay [GeneBLAzer TR-UAS-bla-GripTite assay developed by Invitrogen] was used to measure TR-beta signaling in agonist mode. TR-UAS-bla-GripTite HEK 293 cells were used with assay medium containing 2% charcoal/dextran FBS, 0.1 mM NEAA and 1 mM sodium pyruvate. The assay was performed in clear bottom black Greiner 1536-well plates. T3 was used as a positive control in the screen. Library compounds were measured for their ability to stimulate the reporter gene activity. Compounds were screened in a titration series in 1536-well format. The fluorescence intensity (405 nm excitation, 460/530 nm emission) was measured using an EnVision plate reader. Data was normalized relative to T3 control (10 nM, 100%), and DMSO only wells (basal, 0%). Concentration-response titration points for each compound were fitted to the Hill equation yielding concentrations of half-maximal stimulation (EC50) and maximal response (efficacy) values.
qHTS protocol for TR-beta beta-lactamase assay in agonist mode
[Step] [Parameter] [Value] [Description]
1. Reagent; 6 uL; 2500 cells/well
2. Incubation; 37 C for 4 hrs
- Dose response; start 3.8 uM, 1:3 dilutions, duplicates in first column
- Two columns of each 10 and 0.4 nM (finals) concentrations.
5. Incubation; 37 C for 18 hrs
6. Detection reagent; 1 uL of CCF4-dye
7. Incubation; RT for 2 hrs
8. Detection; Fluorescence; Envision plate reader
On the technique in general: Quantitative high-throughput screening tests each substance at several concentrations.
Turning to `NS(=O)(=O)c1cc2c(cc1Cl)NCNS2(=O)=O`, the outcome was inactive.

For `CC#C[C@]1(O)CC[C@H]2[C@@H]3CCC4=CC(=O)CCC4=C3[C@@H](c3ccc(N(C)C)cc3)C[C@@]21C`, the “activation” value was 0.733%.

As to `CC(C)(Oc1ccc(C2CC2(Cl)Cl)cc1)C(=O)O` (stereo not given), the “activation” value was -5.85%.

Consider `CCC1(c2ccccc2)C(=O)NCNC1=O`, for which the result was inactive.

With `O=C(CCCN1CCC(O)(c2ccc(Cl)cc2)CC1)c1ccc(F)cc1`, the “activation” value was -8.06%.

Regarding `COc1cc2c(c(OC)c1OC)-c1ccc(OC)c(=O)cc1[C@@H](NC(C)=O)CC2`, the result was inactive.

In the case of `Cc1cn([C@H]2C[C@H](N=[N+]=[N-])[C@@H](CO)O2)c(=O)[nH]c1=O`, the outcome was inactive.

Consider `CN(Cc1cnc2nc(N)nc(N)c2n1)c1ccc(C(=O)N[C@@H](CCC(=O)O)C(=O)O)cc1`, for which the “activation” value is -3.66%.

As to `Clc1ccc(C(c2ccccc2Cl)C(Cl)Cl)cc1` (stereo not given), the “activation” value was -5.29%.

As to `Cn1cnc2c1c(=O)[nH]c(=O)n2C`, the “activation” value was 21.2%.

`CC(C)Cc1ccc(C(C)C(=O)O)cc1` (stereo not given): the “activation” value is 8.93%.

Take `O=C(Nc1ccc([N+](=O)[O-])cc1Cl)c1cc(Cl)ccc1O`: the “activation” value is -19.5%.

As to `NCCS(=O)(=O)O`, the “activation” value is -9.2%.

On to `O=c1c(-c2ccc(O)cc2)coc2cc(O)cc(O)c12`, for which the “activation” value is -8.36%.

Consider `CC(C)C(=O)Nc1ccc([N+](=O)[O-])c(C(F)(F)F)c1`, for which the result was inactive.

In the case of `Cc1cn([C@H]2C=C[C@@H](CO)O2)c(=O)[nH]c1=O`, the result was inactive.

For the molecule `Nc1c2c(nc3ccccc13)CCCC2`, the “activation” value was -18.8%.

As for `COc1ccc2c(c1)c(CC(=O)O)c(C)n2C(=O)c1ccc(Cl)cc1`, the result was inactive.

For `CCOC(=O)C(C)(C)Oc1ccc(Cl)cc1`, the “activation” value was -6.72%.

As to `CC(C)NCC(O)c1ccc(O)c(O)c1` (stereo not given), the result was inactive.

On to `C[C@](N)(Cc1ccc(O)c(O)c1)C(=O)O`, for which the “activation” value is 1.06%.

For `CC(COc1ccccc1)N(CCCl)Cc1ccccc1` (stereo not given), the outcome was inactive.

In the case of `Cn1c(=O)c2[nH]cnc2n(C)c1=O`, the “activation” value was -18.4%.

As for `COc1ccc2[nH]cc(CCNC(C)=O)c2c1`, the result was inactive.

Regarding `Nc1ccn([C@H]2CC[C@@H](CO)O2)c(=O)n1`, the “activation” value was -4.83%.
